The source of these data is PubChem BioAssay (Tox21).

A short description of test [1]: qHTS assay to identify small molecule antagonists of the vitamin D receptor (VDR) signaling pathway - cell viability counter screen (AID 743225; active means well fitted curve in the direction sought with a large enough effect in the repeat runs; an effect the other way counts as inactive or inconclusive; further: on the % scale 0 is the no-effect control and ±100 the full control effect; nearly all actives have a fitted effect of over 50% in size). The essentials:
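Cytotoxicity toward the VDR-bla HEK 293T line was scored by ATP-based CellTiter-Glo luminescence, read in the wells already used for the beta-lactamase readout after 16 h compound treatment under 3 nM 1-alpha,25-dihydroxyvitamin D3 stimulation.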
(In general: Quantitative high-throughput screening tests each substance at several concentrations.)

The nature of test [2]: qHTS assay to identify small molecule agonists of the NFkB signaling pathway - cell viability counter screen (AID 1159515). Further: nearly all actives have a fitted effect of over 55% in size. Further: potency means the concentration at half of the fitted maximal effect. On activity, negative = cytotoxic: series mostly up to about 61 µM; on the % scale 0 is the no-effect control and ±100 the full control effect. In outline: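 Parallel cytotoxicity counter screen in ME-180 cells carrying an NFkB-response-element beta-lactamase reporter, 2,000 cells/well. Compound exposure lasted 5 hr at 37 C, 5% CO2. Cell viability was quantified by CellTiter-Glo luminescence.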

Test [3] in a line: qHTS assay to identify small molecule agonists of the endoplasmic reticulum stress response signaling pathway (AID 1159516; active means well fitted activation curve with a large enough effect in the signal ratio in the repeat runs, not every such curve was filed as active; the % refers to the signal ratio; further: on the % scale 0 is the no-effect control and ±100 the full control effect). The essentials: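 Using a HeLa line with an ESRE-driven beta-lactamase gene, agonist activity was measured by FRET substrate fluorescence (460 and 530 nm emission) after cells were treated with compounds for 5 hr at 37 C and 5% CO2.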
The nature of test [4]: qHTS assay to identify small molecule agonists of the endoplasmic reticulum stress response signaling pathway - cell viability counter screen (AID 1159517).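 Further: HeLa cells carrying an ER stress response element beta-lactamase reporter; series mostly up to about 61 µM; on the % scale 0 is the no-effect control and ±100 the full control effect; nearly all actives have a fitted effect of over 50% in size.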 The essentials:
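Cytotoxicity of test compounds toward ESRE-bla HeLa cells was assessed after 5 hr exposure. The luminescent CellTiter-Glo signal was measured 30 min after reagent addition.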

The nature of test [5]: qHTS assay to identify small molecule antagonists of the retinoid-related orphan receptor gamma (ROR-gamma) signaling pathway - cell viability counter screen (AID 1159520; active means well fitted curve in the direction sought with a large enough effect in the repeat runs; an effect the other way counts as inactive or inconclusive; further: on the % scale 0 is the no-effect control and ±100 the full control effect; nearly all actives have a fitted effect of over 50% in size). The essentials:
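Tet-on ROR gamma CHO cells (1,000/well) were plated 4 hr, given compounds in DMSO for 2 hr at 37 C, then induced with 1 uM final doxycycline for 16 hr. Viability was read as ATP by CellTiter-Glo luminescence after 30 min.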

Test [6] in a line: qHTS assay to identify small molecule agonists of the AP-1 signaling pathway (AID 1159526). Further: on the % scale 0 is the no-effect control and ±100 the full control effect.
Test [7] concerns the target Retinoic acid receptor RXR-alpha (Homo sapiens) (UniProt P19793). Kind of test: qHTS assay to identify small molecule agonists of the RXR signaling pathway (AID 1159527). Further: on the % scale 0 is the no-effect control and ±100 the full control effect; nearly all actives have a fitted effect of over 35% in size. In outline: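 Reporter activation is measured as beta-lactamase activity via FRET substrate cleavage (emission 460/530 nm) in HEK 293T cells expressing an RXR-alpha-driven bla construct, following 16 hr compound exposure at 37 C.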

Test [8] is described as follows: qHTS assay to identify small molecule agonists of the vitamin D receptor (VDR) signaling pathway - cell viability counter screen (AID 743224; active means well fitted curve in the direction sought with a large enough effect in the repeat runs; an effect the other way counts as inactive or inconclusive; further: nearly all actives have a fitted effect of over 50% in size; further: potency means the concentration at half of the fitted maximal effect; on activity change, negative = cytotoxicity: series mostly up to about 63 µM; on the % scale 0 is the no-effect control and ±100 the full control effect). The essentials: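 Compounds were pin-transferred onto VDR-bla cells plated 4 h earlier; following 16 h incubation at 37C, cell viability was quantified by CellTiter-Glo luminescence after 30 min at room temperature.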
Test [9] deals with Nuclear receptor ROR-gamma (Homo sapiens) (UniProt P51449). Kind of test: qHTS assay to identify small molecule antagonists of the retinoid-related orphan receptor gamma (ROR-gamma) signaling pathway (AID 1159521; active means well fitted curve in the direction sought with a large enough effect in the repeat runs; an effect the other way counts as inactive or inconclusive; further: nearly all actives have a fitted effect of over 50% in size; further: potency means the concentration at half of the fitted maximal effect). The essentials: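 Readout: ONE-Glo luciferase luminescence, 30 min at room temperature. System: Tet-on RORγ CHO, RORE-LUC. Sequence: compound 2 h, doxycycline 1 uM final, 16 h at 37 C.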

Test [10] in a line: qHTS assay to identify small molecule agonists of the AP-1 signaling pathway - cell viability counter screen (AID 1159525). Further: nearly all actives have a fitted effect of over 55% in size. The essentials: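 Each titration point was normalised to DMSO and tetra n-octyl ammonium bromide controls. The read was Cell Titer Glo luminescence after 30 min at RT, following 5 h compound exposure of ME-180 AP-1-bla cells at 37 °C.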

“And” between values parts separate entries of the source, which are not always exact repeats. Identical values can stand only once. Records with an inconclusive call do not appear. Unmarked numbers belong to inactive results. The source made the active and inactive calls. Unless noted, the call rests on the fitted dose curve.

Retinoic acid receptor RXR-alpha (Homo sapiens), sequence (P19793 whole entry, looked up): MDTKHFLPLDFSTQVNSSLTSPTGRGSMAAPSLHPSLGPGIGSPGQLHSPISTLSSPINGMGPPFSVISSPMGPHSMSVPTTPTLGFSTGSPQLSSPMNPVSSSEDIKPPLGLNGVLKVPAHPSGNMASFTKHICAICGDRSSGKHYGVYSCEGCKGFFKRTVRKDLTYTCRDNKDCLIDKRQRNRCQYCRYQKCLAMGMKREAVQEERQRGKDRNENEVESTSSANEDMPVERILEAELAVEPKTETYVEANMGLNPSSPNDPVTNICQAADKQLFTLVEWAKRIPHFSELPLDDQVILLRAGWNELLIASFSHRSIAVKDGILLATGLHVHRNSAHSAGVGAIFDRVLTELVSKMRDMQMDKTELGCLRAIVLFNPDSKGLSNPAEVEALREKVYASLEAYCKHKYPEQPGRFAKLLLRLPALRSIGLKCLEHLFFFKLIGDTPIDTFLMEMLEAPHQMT

Turning to `COCCCN1CCC(NC(=O)c2cc(Cl)c(N)c3c2OCC3)CC1`, the Potency entry in test [1], in test [2], in test [3], in test [4], in [5] and in [6] was “inactive” in each case. Besides, in [7], the Potency result was “inactive”.

On to `CC1=CC=C(C(C)C)CC1`, for which the Potency entry in [8], in [1], in test [2], in [3], in test [4] and in test [5] was “inactive” in each case. Moreover, the Potency entry in test [6] and in [7] was “inactive” throughout.

Regarding `COC(C)(C)CCO`, the Potency result in test [8], in test [1], in test [2], in test [3], in [4] and in test [5] was “inactive” throughout. Moreover, the Potency entry in test [6] and in [7] was “inactive” throughout.

On to `CC(C)(O)c1ccc(CNC(=O)c2cccnc2Oc2ccc(F)cc2)cc1`, for which the Potency entry in test [8], in [1], in [2], in [3], in test [4] and in test [5] was “inactive” throughout. Besides, the Potency result in test [6] is “inactive”.

For `Cc1cccc(C)c1NC(=O)CN(CC(=O)O)CC(=O)O`, the Potency result in [8], in [1], in test [2], in test [3], in [4] and in [5] was “inactive” in each case. Further, the Potency entry in test [6] and in test [7] was “inactive” each time.

`CCCCCCCCCCCCN1CCCCCC1=O`: in test [2], the Potency is 54.9 µM (active). The Potency result in test [3], in [4] and in test [9] was “inactive” in each case.

As to `C=CC(=O)OCCOCCOCCOCCOC(=O)C=C`, the Potency entry in test [2], in [3], in [4] and in [10] was “inactive” each time. For the same compound, the Potency in test [9] was 12.3 µM (active) and 8.56 µM (active).

Take `CCc1c(C(=O)NN2CCCCC2)nn(-c2ccc(Cl)cc2Cl)c1-c1ccc(Br)cc1`: the figures for the Potency in [8] and in test [9] were 19.5 µM (active) and 54.5 µM (active), respectively. Also, the Potency entry in test [1], in test [2], in [3], in test [4], in [10] and in [6] was “inactive” each time.

In the case of `Cc1nn(C)c(Oc2ccccc2)c1/C=N/OCc1ccc(C(=O)OC(C)(C)C)cc1`, the Potency in test [8] was 0.0123 µM (active); in [9], 0.486 µM (active). Also, the Potency result in [2], in test [3], in test [4], in test [10] and in [6] was “inactive” in each case.

On to `CN1C[C@H]2c3ccccc3Oc3ccc(Cl)cc3[C@@H]2C1`, for which the Potency entry in test [8], in [1], in [2], in test [3], in test [4] and in test [5] was “inactive” each time. Also, in test [7], the Potency entry was “inactive”.

For the compound `COc1cc2nc(N3CCN(C(=O)C4COc5ccccc5O4)CC3)nc(N)c2cc1OC` (centres undefined), the Potency result in test [8], in [1], in [2], in [3], in [4] and in test [5] was “inactive” in each case. The Potency result in [6] and in test [7] was “inactive” throughout.

In the case of `C=C(C)C(=O)OCC`, the Potency result in test [8], in [1], in test [2], in test [3], in test [4] and in test [5] was “inactive” in each case. The Potency result in [6] and in [7] was “inactive” throughout.

With `CC[N+](C)(CC)CCOC(=O)C(O)(c1ccccc1)C1CCCCC1` (centres undefined), the Potency result in test [8], in test [1], in test [2], in [3], in test [4] and in test [5] was “inactive” each time. In addition, the Potency result in [6] and in test [7] was “inactive” throughout.

In the case of `COc1ccc2cccc(CCNC(C)=O)c2c1`, the Potency entry in [8], in test [1], in test [2], in test [3], in test [4] and in test [5] was “inactive” in each case. Further, the Potency result in test [6] is “inactive”.

Regarding `COc1cc(C(=O)OCCCN2CCCN(CCCOC(=O)c3cc(OC)c(OC)c(OC)c3)CC2)cc(OC)c1OC`, the Potency result in test [8], in [2], in test [3], in test [4], in test [9] and in test [10] was “inactive” each time. In addition, the Potency result in test [6] was “inactive”.

With `NCCCN1CCOCC1`, the Potency entry in test [8], in test [1], in test [2], in [3], in test [4] and in test [5] was “inactive” each time. In [6], the Potency result was “inactive”.

For `O=C(O)CNCC(=O)O`, the activity change, negative = cytotoxicity is -6.84% [at 5.95 µM] in test [8] and -2.31% [at 6.95 µM] in [4]. Also, in [1], the viability change, negative = cytotoxic was -0.385% [at 6.95 µM]. In addition, in test [2], the activity, negative = cytotoxic was 11.1% [at 6.95 µM]. The activation in [3] was -0.0292% [at 6.95 µM]; in test [6], -4.84% [at 6.97 µM]; in test [7] it was 1.94% [at 6.98 µM]. The activity, negative = cytotoxicity in test [5] was 0.267% [at 8.39 µM].

`CCOc1ccc(N)c([N+](=O)[O-])c1`: the Potency result in test [8], in test [1], in [2], in test [3], in test [4] and in test [9] was “inactive” throughout. Moreover, the Potency entry in test [10], in test [6] and in test [7] was “inactive” throughout.

Turning to `CCO[Si](CCCCl)(OCC)OCC`, the Potency result in test [1], in [2], in test [3], in test [4], in test [5] and in [6] was “inactive” each time. In addition, the Potency result in test [7] is “inactive”.

In the case of `OCCNCc1ccccc1`, the Potency entry in [8], in test [1], in test [2], in test [3], in test [4] and in [9] was “inactive” throughout. In addition, the Potency entry in test [10], in test [6] and in test [7] was “inactive” throughout.

With `CC(C)CC(=O)C1C(=O)c2ccccc2C1=O`, the Potency entry in test [8], in test [2], in [3], in test [4], in test [10] and in [6] was “inactive” throughout. In addition, in test [9], the Potency was 17.2 µM (active).

For `O=C(Nc1ccccc1)c1ccccc1O`, the Potency entry in test [1], in test [2], in test [3], in test [4], in test [9] and in test [10] was “inactive” in each case. The Potency entry in [6] and in test [7] was “inactive” throughout.

On to `CCCCNc1ccc(C(=O)OCCOCCOCCOCCOCCOCCOCCOCCOCCOC)cc1`, for which the Potency entry in [1], in test [2], in [3], in test [4], in test [5] and in test [6] was “inactive” in each case. Besides, the Potency result in test [7] is “inactive”.

`CC(=O)OC[C@H]1O[C@@H](n2ncc(=O)[nH]c2=O)[C@H](OC(C)=O)[C@@H]1OC(C)=O`: the Potency result in test [1], in test [2], in [3], in test [4], in test [10] and in [6] was “inactive” in each case. The Potency in [9] was 1.5 µM (active).

Turning to `CC(=O)c1cccc([N+](=O)[O-])c1`, the Potency entry in [1], in test [2], in [3], in test [4], in test [5] and in [6] was “inactive” in each case.

Turning to `CCOC(=O)C(=O)CCc1ccccc1`, the Potency result in [8], in [1], in test [2], in test [3], in test [4] and in test [5] was “inactive” each time. The Potency entry in [6] and in [7] was “inactive” each time.

As for `CCCCCCCCCCCCCCCCOS(=O)(=O)O`, the Potency entry in test [2], in test [3], in test [4] and in [9] was “inactive” each time.
